From the supplement of paper PMC10849652
Of roughly 8,800 targets only a part is listed; those with a hit were picked by preference. About 0.5% of all pairs of compound and target were hits. Unmarked numbers belong to inactive results.

Legend:
Assay in all cases: log2 fold change, soluble protein after heating vs DMSO (PISA); higher = thermal stabilisation; K562 lysate, 10 uM; active = over 0.2 and 3.5 SD of the protein, either way, in both replicates (recomputed)
erlotinib = compound: C#Cc1cccc(Nc2ncnc3cc(OCCOC)c(OCCOC)cc23)c1 [erlotinib]
How it was run: (§1)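 A 30 min treatment with 10 μM compound was applied to crude K562 extract at 1 mg/mL protein in PBS pH 7.4 with 1 mM MgCl2. Heating for 3 min spanned 48°C-58°C, after which aliquots were pooled, adjusted to 0.5% NP-40 at 4°C and spun at 21,000xg for 90 min. TMTpro 16plex LC-MS/MS of the supernatant, with channel sums equalised, gave values recorded as log-two fold change in thermal stability against solvent controls, from duplicates.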

[1] = compound: C1=CC(=CC=C1C2=NC3=C(N2)C=C(C=C3)C(=O)N)OC4=CC=C(C=C4)Cl
How it was run: as §1

[2] = compound: C1=CC2=NC=CN=C2C=C1/C=C/3\C(=O)NC(=O)S3
How it was run: as §1

[3] = compound: C1=CC=C(C=C1)C2=NC(=C(N2)C3=CC=NC=C3)C4=CC(=C(C=C4)Cl)O
How it was run: as §1

[4] = compound: C1CCN(C1)C(=O)NC2=CC=CC(=C2)NC3=NC=C(C(=N3)NCCC4=CN=CN4)Br
How it was run: as §1

[5] = compound: C1CN(CCC1(CC2=CC=C(C=C2)Cl)N)C3=NC=NC4=C3C=CN4
How it was run: as §1

IRAK-1-4 Inhibitor I = compound: C1COCCN1CCN2C3=CC=CC=C3N=C2NC(=O)C4=CC(=CC=C4)[N+](=O)[O-] [IRAK-1-4 Inhibitor I]
How it was run: as §1

[6] = compound: C/C(=N\NC(=O)C1=CC(=CC=C1)S(=O)(=O)N2CCOCC2)/C3=C(C=CC(=C3)Cl)O
How it was run: as §1

[7] = compound: C1=CC2=C(C=CC(=C2)/C=C\3/C(=O)NC(=NCC4=CC=CS4)S3)N=C1
How it was run: as §1

[8] = compound: C1=CC=C2C(=C1)C3=NNC4=CC=CC(=C43)C2=O
How it was run: as §1

UniProt B2RTY4, sequence (B2RTY4 whole entry, looked up): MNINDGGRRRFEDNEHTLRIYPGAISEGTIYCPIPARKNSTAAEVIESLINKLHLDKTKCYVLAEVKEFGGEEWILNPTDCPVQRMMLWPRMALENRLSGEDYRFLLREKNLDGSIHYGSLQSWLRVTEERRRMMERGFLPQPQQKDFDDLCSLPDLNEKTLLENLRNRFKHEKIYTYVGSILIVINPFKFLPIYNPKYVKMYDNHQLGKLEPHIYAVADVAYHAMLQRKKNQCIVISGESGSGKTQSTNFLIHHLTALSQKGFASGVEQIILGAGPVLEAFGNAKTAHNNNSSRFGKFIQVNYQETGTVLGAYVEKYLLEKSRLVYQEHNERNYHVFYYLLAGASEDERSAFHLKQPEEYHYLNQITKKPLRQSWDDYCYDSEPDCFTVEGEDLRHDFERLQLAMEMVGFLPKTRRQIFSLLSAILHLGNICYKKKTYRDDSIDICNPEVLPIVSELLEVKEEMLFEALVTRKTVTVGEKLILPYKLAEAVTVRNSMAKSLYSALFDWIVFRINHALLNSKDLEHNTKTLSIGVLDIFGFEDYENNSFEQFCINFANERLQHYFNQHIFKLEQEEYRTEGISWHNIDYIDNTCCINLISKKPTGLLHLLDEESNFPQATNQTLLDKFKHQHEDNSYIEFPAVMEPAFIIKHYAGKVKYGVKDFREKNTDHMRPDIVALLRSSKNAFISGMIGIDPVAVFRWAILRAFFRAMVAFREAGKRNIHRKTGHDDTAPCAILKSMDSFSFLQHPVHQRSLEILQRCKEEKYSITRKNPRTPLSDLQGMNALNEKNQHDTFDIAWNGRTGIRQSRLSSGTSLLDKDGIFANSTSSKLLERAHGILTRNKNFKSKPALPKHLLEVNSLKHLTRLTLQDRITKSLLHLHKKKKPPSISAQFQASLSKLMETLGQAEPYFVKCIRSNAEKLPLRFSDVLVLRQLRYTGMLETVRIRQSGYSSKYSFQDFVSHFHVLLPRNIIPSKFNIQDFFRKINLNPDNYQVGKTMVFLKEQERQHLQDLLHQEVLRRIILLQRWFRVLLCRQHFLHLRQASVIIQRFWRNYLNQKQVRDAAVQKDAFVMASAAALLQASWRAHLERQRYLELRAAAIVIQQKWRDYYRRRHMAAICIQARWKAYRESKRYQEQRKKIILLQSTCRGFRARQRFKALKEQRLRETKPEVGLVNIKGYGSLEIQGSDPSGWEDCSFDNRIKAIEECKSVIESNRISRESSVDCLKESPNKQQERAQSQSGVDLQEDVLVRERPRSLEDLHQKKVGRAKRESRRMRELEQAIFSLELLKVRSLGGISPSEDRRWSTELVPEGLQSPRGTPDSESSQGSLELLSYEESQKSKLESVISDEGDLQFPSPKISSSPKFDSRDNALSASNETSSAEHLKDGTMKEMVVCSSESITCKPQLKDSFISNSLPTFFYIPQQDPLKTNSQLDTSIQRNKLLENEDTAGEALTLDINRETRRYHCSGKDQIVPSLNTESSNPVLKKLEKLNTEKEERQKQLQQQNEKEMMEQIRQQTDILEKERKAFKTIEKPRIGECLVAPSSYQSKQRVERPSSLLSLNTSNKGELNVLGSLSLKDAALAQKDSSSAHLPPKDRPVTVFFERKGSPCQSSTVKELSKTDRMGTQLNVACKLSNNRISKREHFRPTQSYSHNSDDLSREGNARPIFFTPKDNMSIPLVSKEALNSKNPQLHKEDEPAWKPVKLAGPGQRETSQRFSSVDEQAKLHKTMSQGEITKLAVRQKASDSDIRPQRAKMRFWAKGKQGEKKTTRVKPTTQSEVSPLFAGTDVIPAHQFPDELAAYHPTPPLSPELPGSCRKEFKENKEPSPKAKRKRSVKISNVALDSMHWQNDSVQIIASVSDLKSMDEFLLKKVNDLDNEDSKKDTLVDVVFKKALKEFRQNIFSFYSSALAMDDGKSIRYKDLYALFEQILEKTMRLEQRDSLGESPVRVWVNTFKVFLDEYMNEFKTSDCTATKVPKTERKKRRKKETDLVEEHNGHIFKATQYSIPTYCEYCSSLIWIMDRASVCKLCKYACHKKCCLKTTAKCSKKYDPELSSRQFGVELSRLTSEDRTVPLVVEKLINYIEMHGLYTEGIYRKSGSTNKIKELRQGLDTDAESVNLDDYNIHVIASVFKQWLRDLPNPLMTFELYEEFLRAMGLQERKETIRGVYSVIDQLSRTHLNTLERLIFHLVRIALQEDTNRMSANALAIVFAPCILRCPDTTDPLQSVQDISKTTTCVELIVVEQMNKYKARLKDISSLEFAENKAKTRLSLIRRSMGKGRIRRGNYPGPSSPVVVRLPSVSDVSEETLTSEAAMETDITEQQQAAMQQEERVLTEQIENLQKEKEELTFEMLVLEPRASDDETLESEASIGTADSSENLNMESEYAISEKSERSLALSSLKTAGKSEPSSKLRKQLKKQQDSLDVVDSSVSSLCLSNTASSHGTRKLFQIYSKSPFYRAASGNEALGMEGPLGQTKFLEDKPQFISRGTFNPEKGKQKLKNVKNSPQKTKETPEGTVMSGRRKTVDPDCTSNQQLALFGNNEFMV
UniProt Q9BWT3, sequence (Q9BWT3 whole entry, looked up): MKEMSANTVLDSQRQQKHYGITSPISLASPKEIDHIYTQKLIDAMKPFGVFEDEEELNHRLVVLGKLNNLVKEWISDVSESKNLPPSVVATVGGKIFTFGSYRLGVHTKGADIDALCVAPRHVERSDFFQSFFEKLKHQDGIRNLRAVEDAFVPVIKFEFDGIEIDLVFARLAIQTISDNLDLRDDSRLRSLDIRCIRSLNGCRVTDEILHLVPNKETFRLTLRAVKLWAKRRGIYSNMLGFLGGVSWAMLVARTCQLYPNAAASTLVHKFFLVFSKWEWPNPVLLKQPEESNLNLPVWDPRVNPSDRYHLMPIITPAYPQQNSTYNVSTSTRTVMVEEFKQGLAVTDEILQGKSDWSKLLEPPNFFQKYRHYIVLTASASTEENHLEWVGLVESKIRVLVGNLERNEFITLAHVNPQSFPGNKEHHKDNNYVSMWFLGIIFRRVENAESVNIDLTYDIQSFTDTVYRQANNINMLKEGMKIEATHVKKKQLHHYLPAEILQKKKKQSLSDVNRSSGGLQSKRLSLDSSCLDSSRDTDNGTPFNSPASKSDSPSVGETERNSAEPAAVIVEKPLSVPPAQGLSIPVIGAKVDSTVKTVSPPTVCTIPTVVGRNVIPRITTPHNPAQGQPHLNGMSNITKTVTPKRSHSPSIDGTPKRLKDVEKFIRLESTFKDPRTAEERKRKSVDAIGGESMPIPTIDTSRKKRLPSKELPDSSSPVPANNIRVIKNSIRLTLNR
UniProt P47900, sequence (P47900 whole entry, looked up): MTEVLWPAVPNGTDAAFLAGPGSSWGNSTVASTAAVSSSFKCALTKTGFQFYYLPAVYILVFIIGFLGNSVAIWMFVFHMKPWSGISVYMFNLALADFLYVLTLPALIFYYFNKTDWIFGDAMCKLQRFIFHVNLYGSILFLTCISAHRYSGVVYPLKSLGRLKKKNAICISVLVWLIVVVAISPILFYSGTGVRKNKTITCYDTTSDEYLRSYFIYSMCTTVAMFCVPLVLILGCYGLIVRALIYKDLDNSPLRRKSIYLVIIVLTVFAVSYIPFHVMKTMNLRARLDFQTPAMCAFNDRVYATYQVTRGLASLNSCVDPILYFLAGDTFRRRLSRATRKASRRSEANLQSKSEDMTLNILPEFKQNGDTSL
UniProt Q9BYG3, sequence (Q9BYG3 whole entry, looked up): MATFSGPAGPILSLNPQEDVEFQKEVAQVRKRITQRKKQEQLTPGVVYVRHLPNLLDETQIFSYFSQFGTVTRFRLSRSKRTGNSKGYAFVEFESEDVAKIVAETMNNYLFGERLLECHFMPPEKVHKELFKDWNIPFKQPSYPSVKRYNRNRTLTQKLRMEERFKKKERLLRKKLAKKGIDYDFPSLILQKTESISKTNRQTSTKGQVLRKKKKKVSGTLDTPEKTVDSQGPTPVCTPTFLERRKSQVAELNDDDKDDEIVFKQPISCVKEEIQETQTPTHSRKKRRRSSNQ
UniProt Q9UK39, sequence (Q9UK39 whole entry, looked up): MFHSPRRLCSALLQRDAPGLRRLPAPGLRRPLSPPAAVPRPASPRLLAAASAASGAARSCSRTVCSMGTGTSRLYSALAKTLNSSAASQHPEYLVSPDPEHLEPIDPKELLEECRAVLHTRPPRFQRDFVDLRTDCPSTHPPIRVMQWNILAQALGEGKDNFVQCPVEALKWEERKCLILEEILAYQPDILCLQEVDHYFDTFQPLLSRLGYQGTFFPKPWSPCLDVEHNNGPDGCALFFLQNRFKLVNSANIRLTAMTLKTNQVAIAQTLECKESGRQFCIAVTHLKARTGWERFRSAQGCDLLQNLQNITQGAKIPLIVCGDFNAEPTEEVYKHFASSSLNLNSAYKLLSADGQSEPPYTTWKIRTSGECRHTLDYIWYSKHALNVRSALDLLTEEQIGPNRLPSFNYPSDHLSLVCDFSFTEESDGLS
UniProt P10244, sequence (P10244 whole entry, looked up): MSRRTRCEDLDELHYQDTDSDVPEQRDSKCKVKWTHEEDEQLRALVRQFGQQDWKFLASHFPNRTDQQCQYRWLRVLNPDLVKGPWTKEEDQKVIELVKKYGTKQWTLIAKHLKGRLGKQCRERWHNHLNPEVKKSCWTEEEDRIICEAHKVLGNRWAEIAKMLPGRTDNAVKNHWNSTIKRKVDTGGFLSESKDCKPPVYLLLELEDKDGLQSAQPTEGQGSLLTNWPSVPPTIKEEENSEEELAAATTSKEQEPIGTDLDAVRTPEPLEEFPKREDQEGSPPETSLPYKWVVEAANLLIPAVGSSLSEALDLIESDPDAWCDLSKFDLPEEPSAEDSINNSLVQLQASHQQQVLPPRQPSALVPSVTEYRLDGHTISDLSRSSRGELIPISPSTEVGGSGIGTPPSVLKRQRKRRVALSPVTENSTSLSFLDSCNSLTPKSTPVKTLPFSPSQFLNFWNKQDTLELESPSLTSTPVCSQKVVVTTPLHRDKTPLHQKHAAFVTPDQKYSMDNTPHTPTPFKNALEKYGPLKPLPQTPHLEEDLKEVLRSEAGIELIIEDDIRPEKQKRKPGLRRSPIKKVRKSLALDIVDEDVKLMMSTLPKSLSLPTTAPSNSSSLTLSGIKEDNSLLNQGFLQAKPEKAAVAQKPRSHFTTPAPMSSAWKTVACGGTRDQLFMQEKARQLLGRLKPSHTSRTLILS

| Target | log2 fold change (erlotinib) | log2 fold change [1] | log2 fold change [2] | log2 fold change [3] | log2 fold change [4] | log2 fold change [5] | log2 fold change (IRAK-1-4 Inhibitor I) | log2 fold change [6] | log2 fold change [7] | log2 fold change [8] |
| --- | --- | --- | --- | --- | --- | --- | --- | --- | --- | --- |
| PAGE4 (UniProt O60829) | -0.423 | 0.098 | 0.034 | 0.015 | -0.068 | -0.095 | -0.034 |  |  |  |
| NUDT5 (UniProt C9JYY9) | 0.098 | -0.157 |  |  | -0.069 | 0.034 |  |  |  |  |
| ORC1 (UniProt Q13415) |  |  |  |  | 0.216 | 0.05 |  |  |  |  |
| PAPOLG (UniProt Q9BWT3) | 0 | -0.092 |  | 0.055 | -0.086 | 0.104 | 0.136 | -0.068 | 0.035 | 0.041 |
| P2RY1 (UniProt P47900) | -0.014 | -0.07 | 0.148 | 0.023 | -0.024 | 0.094 | 0.07 |  |  |  |
| MYLK (UniProt Q15746) |  |  | 0.025 |  | 0.106 | -0.262 |  | -0.067 | 0.027 | 0.345 |
| NMRAL1 (UniProt Q9HBL8) | 0.008 | -0.111 | -0.037 | -0.054 | 0.024 | 0.001 | -0.02 | 0.012 | -0.011 | 0.141 |
| NOA1 (UniProt Q8NC60) | 0.001 | -0.007 | -0.024 | 0.033 | 0.07 | -0.046 | -0.032 | 0.003 | -0.051 | -0.088 |
| PANK4 (UniProt Q9NVE7) | 0.013 | 0.003 | 0.033 | 0.003 | -0.002 | 0.018 | 0.018 | -0.012 | 0.051 | -0.052 |
| NR2F2 (UniProt P24468) | -0.007 | 0 | -0.192 | 0.076 |  |  | 0.048 |  |  |  |
| OSBPL1A (UniProt Q9BXW6) | 0.235 | 0.205 | 0.038 |  |  |  |  |  |  |  |
| NPLOC4 (UniProt I3L3I1) |  |  | -0.029 |  | -0.128 | 0.046 |  |  |  |  |
| NUMB isoform 2 (UniProt P49757) |  |  |  | 0.304 |  |  | 0.021 |  |  |  |
| MYBL2 (UniProt P10244) | 0.02 | -0.011 |  | 0.005 | -0.013 | -0.036 | 0.009 | 0.014 | 0.035 | 0.078 |
| OSGEP (UniProt Q9NPF4) | 0.012 | 0.041 | -0.236 (active) | 0.008 | 0.009 | -0.028 | -0.022 | -0.002 | -0.148 | -0.058 |
| NAA16 (UniProt Q6N069) |  |  | 0.027 | -0.127 | 0.136 | -0.038 | 0.017 | -0.036 | -0.022 | -0.206 |
| PANK2 (UniProt Q9BZ23) |  |  | 0.011 | -0.078 | -0.008 | -0.06 | 0.14 | -0.012 | -0.019 | -0.044 |

| Target | log2 fold change (erlotinib) | log2 fold change [1] | log2 fold change [2] | log2 fold change [3] | log2 fold change [4] | log2 fold change [5] | log2 fold change (IRAK-1-4 Inhibitor I) | log2 fold change [6] | log2 fold change [7] | log2 fold change [8] |
| --- | --- | --- | --- | --- | --- | --- | --- | --- | --- | --- |
| NFAT5 isoform 4 (UniProt O94916) |  |  | 0.161 |  |  |  |  |  |  |  |
| NUB1 (UniProt H7C5N1) |  |  |  | 0.163 |  |  | 0.183 |  |  |  |
| NUDT6 (UniProt P53370) | -0.01 | -0.02 |  | -0.008 | -0.06 | 0.06 | 0.032 | 0.113 | -0.518 (active) | 0.111 |
| MUC5AC (UniProt P98088) |  |  |  | 0.015 |  |  | -0.074 |  |  |  |
| PAGE2B (UniProt Q5JRK9) | 0.056 | -0.033 |  | -0.021 | 0.055 | 0.055 | 0.148 | 0.038 | -0.085 | 0.093 |
| MXRA7 (UniProt P84157) | -0.001 | 0.118 |  | -0.062 | 0.02 | 0 | -0.043 | 0.062 | 0.17 | -0.135 |
| NFATC4 isoform 2 (UniProt Q14934) |  |  | -0.064 |  | -0.07 | -0.012 |  | -0.627 (active) | -0.132 | -0.224 |
| NIFK (UniProt Q9BYG3) | 0 | -0.01 | 0.032 | 0.038 | -0.02 | -0.005 | -0.042 | -0.05 | -0.009 | 0.01 |
| MYO9A isoform 4 (UniProt B2RTY4) | 0.074 | -0.125 | 0.153 | -0.007 |  |  | -0.059 | 0.008 | -0.045 | -0.05 |
| NRIP1 (UniProt P48552) | 0.031 | 0 | -0.033 | 0.024 |  |  | 0.114 |  |  |  |
| PARP14 (UniProt Q460N5) | 0.06 | 0.012 | 0.081 | 0.005 | -0.025 | 0.062 | -0.095 | -0.037 | -0.032 | -0.166 |
| PARD3B (UniProt Q8TEW8) | 0.025 | -0.084 |  |  |  |  |  |  |  |  |
| MYH6 (UniProt P13533) | 0.107 | 0.08 | 0.304 | 0.029 | -0.049 | 0.115 | 0.052 |  |  |  |
| NOCT (UniProt Q9UK39) | -0.129 | 0.061 |  | 0.1 | -0.134 | 0.06 | 0.007 |  |  |  |
| MYO10 (UniProt Q9HD67) | -0.044 | 0.19 | -0.062 | 0.014 |  |  | 0.102 | -0.13 | 0.017 | -0.16 |
| NR3C1 isoform 3 (UniProt P04150) | 0.061 | -0.058 | 0.09 | 0.044 | 0.047 | -0.064 | -0.059 | -0.019 | -0.075 |  |
